Test results from the supplement of paper PMC10338343.
± gives the standard deviation.

test system: EfPiwi piRISC loaded with L1MC piRNA (26 nt); test: pre-steady-state target cleavage rate (min^-1); auxiliary factor: 500 nM Ephydatia muelleri Gtsf1; guide: L1MC piRNA 5'p-UAACUAAAUACUAUGCAAGCUGUAGG; MIWI and MILI are mouse PIWI proteins and EfPiwi is from a freshwater sponge; tags in brackets are library labels; higher = faster piRNA-guided slicing of the target
Summary of the method: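 At 33 °C in HEPES–potassium acetate buffer, a transcribed, DNA-blocked target RNA library […] was exposed for 0–8 or 0–960 min to 1 nM active affinity-purified piRISC carrying a single synthetic guide, with or without 500 nM GTSF1 partner protein. Uncleaved targets were sequenced and normalised to depth and to weakly complementary targets. With three trials pooled and k3 capped at 0.0001 min^-1, a burst-and-steady-state fit produced the pre-steady-state cleavage rate.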

| Sequence | pre-steady-state target cleavage rate |
| --- | --- |
| UCCUGCUACAGCUUGCAUAGUAUUAAGUUA | 0.0064 ± 0.0019 |
| UCCUCCUAGAGCUUGCAUAGUAUAUAGUUA | 0.00597 ± 0.0022 |
| UCCUGGAUGAGCUUGCAUAGUGUUUAGUUA | 0.00987 ± 0.0028 |
| UCCUGCUACAGCUUGCACAGUAUUUAGUUA | 0.0133 ± 0.0041 |
| UCCUCCUACAGCUUGGUUAGUAUUUAGUUA | 0.0149 ± 0.006 |
| UCCUGGUACACUUGCAUAGUAUUUAGUUA | 0.00407 ± 0.0024 |
| UCCUGCUACAGCUUCCUUAGUAUUUAGUUA | 0.00425 ± 0.0019 |
| UCCUGGUACAGCAUGCAUUGUAUUUAGUUA | 0.00628 ± 0.0022 |
